Test results reported in the supplement of paper PMC11732987, “Enantioselective OTUD7B fragment discovery through chemoproteomics screening and high-throughput optimisation” (Communications Chemistry, 2025).

Experiments:
Assay in all cases: log2 ratio of Biotin-Ahx-Ub-VS probe labelling (fragment/DMSO); higher = less target engagement (more negative = stronger competition), active = hit call of the paper (q ≤ 0.05, log2 ratio ≤ -1)
Conditions in all cases: compound concentration: 200 uM; treatment time: 3 h
[1] = biological target: T1, USP19 (UniProt O94966)
T1 sequence (whole entry): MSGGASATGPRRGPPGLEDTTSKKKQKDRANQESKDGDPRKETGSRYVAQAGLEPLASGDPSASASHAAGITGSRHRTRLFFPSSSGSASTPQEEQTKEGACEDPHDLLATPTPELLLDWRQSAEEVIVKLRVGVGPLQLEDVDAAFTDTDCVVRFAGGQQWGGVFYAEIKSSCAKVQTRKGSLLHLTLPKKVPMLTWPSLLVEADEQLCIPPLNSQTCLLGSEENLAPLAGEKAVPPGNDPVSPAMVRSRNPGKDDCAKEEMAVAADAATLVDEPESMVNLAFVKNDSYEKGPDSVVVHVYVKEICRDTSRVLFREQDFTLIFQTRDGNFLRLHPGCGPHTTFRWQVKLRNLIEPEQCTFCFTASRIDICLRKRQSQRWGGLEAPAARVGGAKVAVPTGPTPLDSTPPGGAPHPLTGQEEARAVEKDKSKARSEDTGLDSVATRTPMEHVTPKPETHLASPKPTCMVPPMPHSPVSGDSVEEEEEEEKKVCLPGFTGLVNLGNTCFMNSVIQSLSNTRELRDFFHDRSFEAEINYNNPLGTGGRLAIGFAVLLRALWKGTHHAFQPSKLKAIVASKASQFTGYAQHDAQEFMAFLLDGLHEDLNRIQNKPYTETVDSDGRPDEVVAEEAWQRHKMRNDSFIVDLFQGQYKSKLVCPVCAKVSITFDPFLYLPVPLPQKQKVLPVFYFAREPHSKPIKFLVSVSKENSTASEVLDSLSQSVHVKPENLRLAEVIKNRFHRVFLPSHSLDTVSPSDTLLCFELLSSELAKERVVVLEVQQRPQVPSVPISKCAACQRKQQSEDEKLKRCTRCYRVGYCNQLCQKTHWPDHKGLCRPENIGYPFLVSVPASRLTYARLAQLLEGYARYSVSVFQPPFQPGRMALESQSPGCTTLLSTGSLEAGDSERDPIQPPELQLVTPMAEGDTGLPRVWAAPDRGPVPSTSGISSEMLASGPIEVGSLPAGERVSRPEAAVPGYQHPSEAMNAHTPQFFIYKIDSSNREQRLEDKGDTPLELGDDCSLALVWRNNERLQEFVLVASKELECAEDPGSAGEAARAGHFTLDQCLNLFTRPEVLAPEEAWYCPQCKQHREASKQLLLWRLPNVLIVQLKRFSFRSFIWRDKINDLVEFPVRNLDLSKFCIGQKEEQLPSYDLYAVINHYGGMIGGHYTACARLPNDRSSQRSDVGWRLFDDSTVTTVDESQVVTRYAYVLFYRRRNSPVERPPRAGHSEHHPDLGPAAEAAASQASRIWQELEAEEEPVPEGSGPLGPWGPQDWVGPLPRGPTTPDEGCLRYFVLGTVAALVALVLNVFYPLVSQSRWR
Procedure, shortened: (§1)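 The table lists average log2 ratios of fragment over vehicle, from an unpaired t-test on global-median-normalised Spectronaut label-free quantities. Proteins with ≥2 unique peptides were used. Samples were HEK293T lysate (495 µg) treated in triplicate with fragment at 200 µM or vehicle for 3 h, then with Biotin-Ahx-Ub-VS (0.5 µM final) for 1 h, with labelled DUBs NeutrAvidin-enriched and run by diaPASEF LC-MS/MS.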

[2] = biological target: T2, USP22 (UniProt Q9UPT9)
T2 sequence (whole entry): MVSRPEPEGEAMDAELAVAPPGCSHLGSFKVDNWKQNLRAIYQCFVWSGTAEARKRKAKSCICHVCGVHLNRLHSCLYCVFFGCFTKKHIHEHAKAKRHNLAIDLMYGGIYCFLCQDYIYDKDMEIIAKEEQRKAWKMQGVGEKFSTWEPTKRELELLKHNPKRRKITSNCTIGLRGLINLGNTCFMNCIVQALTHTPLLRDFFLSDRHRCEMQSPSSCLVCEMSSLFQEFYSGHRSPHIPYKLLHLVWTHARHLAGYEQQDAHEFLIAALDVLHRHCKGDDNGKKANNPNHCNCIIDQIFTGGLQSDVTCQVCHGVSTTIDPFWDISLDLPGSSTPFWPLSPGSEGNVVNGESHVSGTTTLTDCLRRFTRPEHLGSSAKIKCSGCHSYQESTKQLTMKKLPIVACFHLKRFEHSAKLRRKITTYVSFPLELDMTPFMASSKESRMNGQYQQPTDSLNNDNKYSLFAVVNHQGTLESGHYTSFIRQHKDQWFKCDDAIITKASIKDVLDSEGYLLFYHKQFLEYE
Procedure, shortened: as §1

[3] = biological target: USP24 (UniProt Q9UPU5)
Sequence of USP24 (Q9UPU5 whole entry): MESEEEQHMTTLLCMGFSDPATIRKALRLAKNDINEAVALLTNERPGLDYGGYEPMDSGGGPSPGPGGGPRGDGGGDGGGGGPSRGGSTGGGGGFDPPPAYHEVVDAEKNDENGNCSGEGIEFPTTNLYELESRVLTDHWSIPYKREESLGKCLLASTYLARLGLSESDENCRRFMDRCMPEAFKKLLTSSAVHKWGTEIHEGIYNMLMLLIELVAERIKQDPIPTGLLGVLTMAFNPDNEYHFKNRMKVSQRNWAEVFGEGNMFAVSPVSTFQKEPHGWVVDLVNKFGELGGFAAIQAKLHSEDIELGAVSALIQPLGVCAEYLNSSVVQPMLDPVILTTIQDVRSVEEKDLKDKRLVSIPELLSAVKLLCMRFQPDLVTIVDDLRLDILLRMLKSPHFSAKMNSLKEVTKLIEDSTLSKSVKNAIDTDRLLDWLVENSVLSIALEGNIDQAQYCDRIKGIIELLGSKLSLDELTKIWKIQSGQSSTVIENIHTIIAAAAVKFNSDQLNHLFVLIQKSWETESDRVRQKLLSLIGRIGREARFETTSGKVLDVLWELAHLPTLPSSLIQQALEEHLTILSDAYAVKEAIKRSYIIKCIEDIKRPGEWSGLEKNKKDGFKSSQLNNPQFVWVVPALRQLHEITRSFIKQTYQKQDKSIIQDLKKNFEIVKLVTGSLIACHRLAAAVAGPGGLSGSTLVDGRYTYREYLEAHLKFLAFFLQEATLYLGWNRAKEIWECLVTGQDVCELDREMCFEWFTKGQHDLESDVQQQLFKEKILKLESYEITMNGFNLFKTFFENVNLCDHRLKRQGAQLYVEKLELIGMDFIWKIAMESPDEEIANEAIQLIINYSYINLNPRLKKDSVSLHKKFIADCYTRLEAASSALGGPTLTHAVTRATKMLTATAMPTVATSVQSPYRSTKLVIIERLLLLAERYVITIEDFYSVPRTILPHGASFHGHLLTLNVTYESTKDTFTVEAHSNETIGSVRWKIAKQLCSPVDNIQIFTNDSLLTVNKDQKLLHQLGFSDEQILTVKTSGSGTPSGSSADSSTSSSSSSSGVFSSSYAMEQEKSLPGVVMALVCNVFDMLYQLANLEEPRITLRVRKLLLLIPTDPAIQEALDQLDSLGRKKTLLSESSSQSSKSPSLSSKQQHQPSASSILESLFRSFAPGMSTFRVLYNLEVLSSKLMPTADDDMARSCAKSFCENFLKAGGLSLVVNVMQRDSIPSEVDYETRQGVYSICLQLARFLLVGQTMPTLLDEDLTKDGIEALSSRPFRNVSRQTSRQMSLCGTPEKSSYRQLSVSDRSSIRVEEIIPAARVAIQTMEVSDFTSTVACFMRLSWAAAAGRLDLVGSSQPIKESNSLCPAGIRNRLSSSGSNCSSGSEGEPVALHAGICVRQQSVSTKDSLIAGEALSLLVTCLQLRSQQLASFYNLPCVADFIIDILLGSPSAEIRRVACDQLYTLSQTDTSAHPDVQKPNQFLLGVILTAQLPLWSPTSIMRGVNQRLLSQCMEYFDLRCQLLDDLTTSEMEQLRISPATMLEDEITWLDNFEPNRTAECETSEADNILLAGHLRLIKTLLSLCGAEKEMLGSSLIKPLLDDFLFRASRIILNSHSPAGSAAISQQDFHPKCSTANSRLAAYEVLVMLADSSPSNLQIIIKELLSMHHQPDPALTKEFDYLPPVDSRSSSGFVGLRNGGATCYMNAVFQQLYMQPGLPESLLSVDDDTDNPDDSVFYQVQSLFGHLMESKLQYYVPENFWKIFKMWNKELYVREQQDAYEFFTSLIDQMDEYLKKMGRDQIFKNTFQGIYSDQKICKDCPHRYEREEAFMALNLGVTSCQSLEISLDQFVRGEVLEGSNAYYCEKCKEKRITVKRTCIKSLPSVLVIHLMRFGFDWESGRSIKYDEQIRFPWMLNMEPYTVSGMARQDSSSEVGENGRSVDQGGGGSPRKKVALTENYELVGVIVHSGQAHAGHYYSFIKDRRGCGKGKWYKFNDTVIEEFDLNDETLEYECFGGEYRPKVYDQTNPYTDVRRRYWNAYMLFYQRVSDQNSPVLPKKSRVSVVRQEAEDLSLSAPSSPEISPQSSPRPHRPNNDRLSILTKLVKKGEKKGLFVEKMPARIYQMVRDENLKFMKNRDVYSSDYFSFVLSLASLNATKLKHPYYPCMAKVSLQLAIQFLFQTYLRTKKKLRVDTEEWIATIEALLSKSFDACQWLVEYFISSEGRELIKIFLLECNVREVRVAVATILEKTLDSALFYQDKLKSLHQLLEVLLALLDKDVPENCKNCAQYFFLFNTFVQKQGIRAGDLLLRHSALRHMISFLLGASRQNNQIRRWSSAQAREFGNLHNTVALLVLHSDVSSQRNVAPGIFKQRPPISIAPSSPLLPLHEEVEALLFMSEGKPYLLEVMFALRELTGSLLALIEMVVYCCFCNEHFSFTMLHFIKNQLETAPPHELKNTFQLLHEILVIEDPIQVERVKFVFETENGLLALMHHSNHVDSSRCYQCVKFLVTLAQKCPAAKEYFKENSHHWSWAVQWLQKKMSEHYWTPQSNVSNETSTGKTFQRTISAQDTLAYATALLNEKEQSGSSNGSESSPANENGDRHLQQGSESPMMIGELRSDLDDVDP
Procedure, shortened: as §1

[4] = biological target: T3, USP25 (UniProt Q9UHP3)
T3 sequence (whole entry): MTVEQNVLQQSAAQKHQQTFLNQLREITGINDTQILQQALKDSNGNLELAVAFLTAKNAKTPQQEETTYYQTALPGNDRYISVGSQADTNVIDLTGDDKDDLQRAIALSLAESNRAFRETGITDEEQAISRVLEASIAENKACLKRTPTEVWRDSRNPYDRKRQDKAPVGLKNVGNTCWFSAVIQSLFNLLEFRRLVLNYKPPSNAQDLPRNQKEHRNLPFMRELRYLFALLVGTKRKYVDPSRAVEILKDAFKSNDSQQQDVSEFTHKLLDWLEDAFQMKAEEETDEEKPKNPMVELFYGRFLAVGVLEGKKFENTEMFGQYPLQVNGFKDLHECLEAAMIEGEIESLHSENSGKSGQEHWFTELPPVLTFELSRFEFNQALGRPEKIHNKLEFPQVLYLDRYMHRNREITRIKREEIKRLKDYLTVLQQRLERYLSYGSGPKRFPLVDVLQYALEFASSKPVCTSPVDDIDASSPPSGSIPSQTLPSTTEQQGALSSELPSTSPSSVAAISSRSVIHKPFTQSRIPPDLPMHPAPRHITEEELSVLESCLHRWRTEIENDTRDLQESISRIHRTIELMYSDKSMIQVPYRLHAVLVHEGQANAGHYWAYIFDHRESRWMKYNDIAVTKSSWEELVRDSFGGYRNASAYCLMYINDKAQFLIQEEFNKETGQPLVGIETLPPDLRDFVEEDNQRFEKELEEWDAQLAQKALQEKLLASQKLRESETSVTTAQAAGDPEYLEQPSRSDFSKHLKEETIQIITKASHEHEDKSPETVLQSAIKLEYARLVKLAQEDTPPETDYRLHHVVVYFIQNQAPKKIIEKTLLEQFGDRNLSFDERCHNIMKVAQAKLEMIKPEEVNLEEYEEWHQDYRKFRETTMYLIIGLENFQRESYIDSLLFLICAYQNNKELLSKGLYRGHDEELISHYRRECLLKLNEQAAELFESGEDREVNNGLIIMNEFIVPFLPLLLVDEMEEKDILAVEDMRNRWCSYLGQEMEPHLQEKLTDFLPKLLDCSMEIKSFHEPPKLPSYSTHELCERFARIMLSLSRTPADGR
Procedure, shortened: as §1

[5] = biological target: T4, USP28 (UniProt Q96RU2)
T4 sequence (whole entry): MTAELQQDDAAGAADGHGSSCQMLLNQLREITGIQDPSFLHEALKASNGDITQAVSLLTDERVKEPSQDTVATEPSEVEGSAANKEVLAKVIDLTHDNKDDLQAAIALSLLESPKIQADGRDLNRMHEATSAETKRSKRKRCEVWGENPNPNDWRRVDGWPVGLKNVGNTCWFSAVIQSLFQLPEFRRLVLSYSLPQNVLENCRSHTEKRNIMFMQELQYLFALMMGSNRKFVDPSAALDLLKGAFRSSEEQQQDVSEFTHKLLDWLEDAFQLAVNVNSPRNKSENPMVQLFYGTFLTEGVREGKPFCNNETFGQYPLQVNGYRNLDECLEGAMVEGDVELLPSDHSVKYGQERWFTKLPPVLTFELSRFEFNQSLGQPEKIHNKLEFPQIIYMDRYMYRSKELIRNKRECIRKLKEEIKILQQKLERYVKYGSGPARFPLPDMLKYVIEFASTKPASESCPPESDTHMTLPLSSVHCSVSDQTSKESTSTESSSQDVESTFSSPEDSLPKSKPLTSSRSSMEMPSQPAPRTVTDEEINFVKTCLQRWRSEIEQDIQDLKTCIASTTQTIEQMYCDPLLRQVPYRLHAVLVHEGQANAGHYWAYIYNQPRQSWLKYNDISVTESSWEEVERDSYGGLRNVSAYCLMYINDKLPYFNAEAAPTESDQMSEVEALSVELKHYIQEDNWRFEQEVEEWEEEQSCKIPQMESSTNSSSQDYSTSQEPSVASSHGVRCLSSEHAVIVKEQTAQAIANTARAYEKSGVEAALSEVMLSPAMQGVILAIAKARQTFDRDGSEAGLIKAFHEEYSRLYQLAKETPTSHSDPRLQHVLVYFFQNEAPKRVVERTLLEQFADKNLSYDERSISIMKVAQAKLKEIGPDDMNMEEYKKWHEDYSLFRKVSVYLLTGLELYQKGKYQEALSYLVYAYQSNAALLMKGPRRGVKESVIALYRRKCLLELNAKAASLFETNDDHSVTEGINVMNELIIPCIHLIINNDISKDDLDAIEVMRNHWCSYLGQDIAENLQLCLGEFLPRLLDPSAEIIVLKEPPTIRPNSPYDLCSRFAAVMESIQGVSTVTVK
Procedure, shortened: as §1

Measured: log2 ratio of Biotin-Ahx-Ub-VS probe labelling

O=C(CCl)N1CCCCCC1c1ncon1 (stereo not given)
inactive: [1] -0.0696 | [2] -0.0397 | [3] -0.257 | [4] -0.435 | [5] -0.35
